Assay outcomes deposited in PubChem by several laboratories.
In the library only some 2% were active in any assay of this set; here they are far more common.
PKA-R1A activ = PKA-R1A complex activation; P00514+P68181; PKA-R1A dissociation, Cy5-IP20 fluorescence polarization; scaled: DMSO 0%, 113 µM cGMP 100%; activation, % at 11.4 µM; 340,000 compounds, 0.083% hits; AID 504707;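 active = percent activation above the mean of all tested compounds plus 3 SD, cut at about 19% in these data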;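 note: higher means more PKAc released from R1A so a rise in polarization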
MsrA inh = bovine MsrA inhibition | purified bovine MsrA, absorbance read-out | inhibition, % at 15.5 µM | 360,000 compounds, 0.75% hits; in the data active = inhibition above about 4.5%
bovine MsrA act = activates bovine MsrA enzyme; purified bovine MsrA, absorbance read-out; activation, % at 10.6 µM; 360,000 compounds, 0.3% hits; AID 602163; in the data active = activation above about 7.5%
PKA-R2B activ = PKA-R2B complex activation; PKA-R2B holoenzyme dissociation, Cy5-IP20 fluorescence polarization; R2B truncated from residue 108, S112A mutant; 0% DMSO only, 100% 113 µM cGMP; activation, % at 11.4 µM; 340,000 compounds, 0.079% hits;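 active = activation above a cutoff set at the mean over all compounds plus 3 SD, cut at about 18% in these data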;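 note: higher means more holoenzyme dissociation and a rise in polarization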
Target sequence (P31323 whole entry, looked up, other chains not shown, the tested form may be a part): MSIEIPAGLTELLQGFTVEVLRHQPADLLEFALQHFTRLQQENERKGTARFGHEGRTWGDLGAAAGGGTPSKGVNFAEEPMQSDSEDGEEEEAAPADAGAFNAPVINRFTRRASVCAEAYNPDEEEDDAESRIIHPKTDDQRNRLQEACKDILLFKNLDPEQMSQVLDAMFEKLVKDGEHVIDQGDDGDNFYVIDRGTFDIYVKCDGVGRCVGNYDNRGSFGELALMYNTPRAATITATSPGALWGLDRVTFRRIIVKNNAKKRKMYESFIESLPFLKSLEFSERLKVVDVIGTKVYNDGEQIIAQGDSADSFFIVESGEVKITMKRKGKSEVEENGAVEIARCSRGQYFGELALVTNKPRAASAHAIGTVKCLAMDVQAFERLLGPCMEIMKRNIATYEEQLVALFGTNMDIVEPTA
Mot1-301 SUMO = blocks SUMOylation pathway, rescuing yeast Mot1-301 growth; 320,000 compounds, 1% hits; growth rescue, % at 18.8 µM; S. cerevisiae Mot1-301 growth rescue, ATP luminescence, 38.5C; percent above DMSO median, 100 means doubled;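 active = every valid replicate shows activation above 250% relative to neutral control wells; inactive = the rest, any valid replicate at or below 250%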
Large screens that a line does not name were inactive.

COc1ccc(/C=C2/N=C(c3cccs3)OC2=O)cc1OC(C)C	Mot1-301 SUMO 891.9
O=C(O)c1ccccc1NS(=O)(=O)c1ccc(N/N=C/c2ccc(O)c(O)c2)c([N+](=O)[O-])c1	MsrA inh 4.8 (no result: Mot1-301 SUMO)
O=C(NC1CCCC1)C1CC(=O)N(c2ccccc2)C1 (stereo unspecified)	Mot1-301 SUMO 356.3
Cc1ccc(-c2cc(C(F)F)n3ncc(C(=O)N4CCCCC4c4cccnc4)c3n2)cc1 (stereo unspecified)	Mot1-301 SUMO 547.8
COC(=O)c1cc(S(=O)(=O)N(C)c2ccc(C)c(C)c2)c[nH]1	none
CCn1c(=O)c(C(=O)Nc2ccsc2C(=O)OC)c(O)c2ccccc21	Mot1-301 SUMO 782.6 (no result: PKA-R1A activ, MsrA inh, bovine MsrA act, PKA-R2B activ)
Cc1ccc(OCCn2c(=O)cnc3ccccc32)cc1	none
CCC(O)CC(C(=O)NNc1ccccc1)C(=O)NNc1ccccc1 (stereo unspecified)	Mot1-301 SUMO 268
O=[N+]([O-])c1c(Cl)cc(Cl)cc1Cl	none (no result: PKA-R1A activ, bovine MsrA act, PKA-R2B activ, Mot1-301 SUMO)
COc1ccc(C(=O)c2ccc(N3CCOCC3)c([N+](=O)[O-])c2)cc1	MsrA inh 4.6
NS(=O)(=O)c1ccc(NC(=O)COc2ccc(S(=O)(=O)N3CCCC3)cc2)cc1	Mot1-301 SUMO 342.5
COc1cccc(C2C(C(=O)c3ccco3)=C(O)C(=O)N2CCN(C)C)c1OC (stereo unspecified)	Mot1-301 SUMO 470
Cc1ccc(CNc2nc3cc(-c4ccccc4)sc3c(=O)n2C)c(C)c1	none (no result: PKA-R1A activ, PKA-R2B activ, Mot1-301 SUMO)
O=C(O)CN1C(=O)/C(=C\c2cccc(OC(=O)c3ccco3)c2)SC1=S	Mot1-301 SUMO 416.8
Brc1ccc(CN2CCN(c3ncc(Cc4ccccc4)cn3)CC2)cc1	none (no result: PKA-R1A activ, bovine MsrA act, PKA-R2B activ, Mot1-301 SUMO)
COc1ccc(/C=C2\Oc3cc(OCC(=O)N4CCC[C@H]4C(=O)O)ccc3C2=O)cc1OC	none (no result: MsrA inh)
CN1NC(=O)CC1c1ccccc1 (stereo unspecified)	none (no result: Mot1-301 SUMO)
CC(C)c1ccc(NC(=O)C2CCCCC2C(=O)O)cc1 (stereo unspecified)	Mot1-301 SUMO active
CCCCOc1ccc(C2CC(=O)NC2=O)cc1 (stereo unspecified)	none
Cc1cc[n+](-c2[nH]c(=O)sc2/C=N/N=C(\[O-])c2ccncc2)cc1C	none
CCOc1cc(Cl)c(S(=O)(=O)NCCCn2ccnc2)cc1Cl	Mot1-301 SUMO 356
CC(C)(C)c1cc(NC(=O)Nc2ccccc2)no1	bovine MsrA act 8.2
O=C(c1ccccc1F)N1CCN(C2CCC(c3ccccc3)CC2)CC1 (stereo unspecified)	Mot1-301 SUMO 281.7
O=C(NNC(=S)Nc1ccc(Cl)cc1)c1ccccc1	none
CCCCCn1c(C)c(CC(=O)Nc2ccc(Oc3cccnc3)c(C)c2)c2ccccc21	none (no result: PKA-R1A activ, bovine MsrA act, PKA-R2B activ, Mot1-301 SUMO)
Cc1ccn2c(CNCCn3nc(C)cc3C)c(C(=O)N3CCCCCC3)nc2c1	Mot1-301 SUMO 534
COc1cc(NCCCC(C)N)c2ncccc2c1 (stereo unspecified)	bovine MsrA act 12 (no result: Mot1-301 SUMO)
COC(=O)C1=C(C)N(Cc2cccc(C(F)(F)F)c2)C(=NCc2ccc(OC)cc2)NC1c1cccc(C(F)(F)F)c1 (stereo unspecified)	none (no result: PKA-R1A activ, bovine MsrA act, PKA-R2B activ, Mot1-301 SUMO)
O=c1[nH]sc2ccccc12	bovine MsrA act 13 (no result: Mot1-301 SUMO)
O=C(NCc1ccccc1)C(c1ccco1)N1CCN(CCN2CCOCC2)CC1 (stereo unspecified)	none (no result: PKA-R1A activ, bovine MsrA act, PKA-R2B activ, Mot1-301 SUMO)
Nc1[nH]c(C(=O)c2ccccc2)c(-c2ccccc2[N+](=O)[O-])c1C(=O)NCCc1c[nH]c2ccccc12	none (no result: PKA-R1A activ, bovine MsrA act, PKA-R2B activ, Mot1-301 SUMO)
Cc1ccc(-c2csc3nc(C)n(N)c(=O)c23)o1	none
CC1Oc2ccccc2C=C1C1/C(=C(/O)c2ccccc2)C(=O)C(=O)N1CCCN(C)C (stereo unspecified)	Mot1-301 SUMO 285.8
O=[N+]([O-])c1cccc(SSc2cccc([N+](=O)[O-])c2)c1	bovine MsrA act 17 (no result: Mot1-301 SUMO)
CC(C)C[C@H]1COc2cc(Br)ccc2S(=O)(=O)N1Cc1ccc(Cl)cc1	none (no result: PKA-R1A activ, bovine MsrA act, PKA-R2B activ, Mot1-301 SUMO)
CC1CCN(S(=O)(=O)c2ccc(Cl)cc2Br)CC1	MsrA inh 8.8
COc1ccc(C(=O)C[n+]2cccc3cc(OC)ccc32)cc1	none
CC1(C(=O)NS(=O)(=O)C2CC2)CCN(C(=O)c2cc(F)cc(F)c2)C1 (stereo unspecified)	none (no result: PKA-R1A activ, PKA-R2B activ, Mot1-301 SUMO)
Cc1ccc(C(=O)N2CCC[C@@H]2C(=O)N2CCC[C@@H]2C(=O)NCc2ccccc2)cc1C	none (no result: PKA-R1A activ, bovine MsrA act, PKA-R2B activ, Mot1-301 SUMO)
O=C(N[C@H](C(=O)N1CCC[C@H]1C(=O)NCCc1ccccc1Cl)c1ccccc1)C1CC1	none (no result: PKA-R1A activ, bovine MsrA act, PKA-R2B activ, Mot1-301 SUMO)
COc1ccc2c(c1)[C@@]1(OCCC=C[C@H]1C)C(=O)N2Cc1ccc(Br)cc1	none (no result: PKA-R1A activ, bovine MsrA act, PKA-R2B activ, Mot1-301 SUMO)
COc1cc2c(C(=O)NCc3ccc4c(c3)OCO4)cn(CC(C)C)c(=O)c2cc1OC	none
c1ccc2c(CSc3ncnc4nc[nH]c34)cccc2c1	Mot1-301 SUMO 294.6
COc1ccc(NS(=O)(=O)c2ccc(NC(C)=O)cc2)c(OC)c1	none
O=C(/C=C/c1ccc(Br)o1)OCc1ccccc1	Mot1-301 SUMO 305.3
O=C(COC(=O)C1CC(=O)N(Cc2ccco2)C1)Nc1ccccc1[N+](=O)[O-] (stereo unspecified)	none (no result: Mot1-301 SUMO)
CN1OC[C@@H]2CN3C(=NCCc4ccccc4)Sc4ccccc4[C@@H]3C[C@@H]21	none (no result: PKA-R1A activ, bovine MsrA act, PKA-R2B activ, Mot1-301 SUMO)
CC(=O)c1ccc(N2CCN(C(=O)c3ccc4c(=O)n(-c5ccccc5)c(=O)[nH]c4c3)CC2)cc1	MsrA inh 4.6
COc1ccc(/C(O)=C2/C(=O)C(=O)N(CCCN(C)C)C2c2cccc(Cl)c2)cc1OC (stereo unspecified)	MsrA inh 9.6
N#Cc1c2ccc(OCC(N)=O)cc2n2ccccc12	Mot1-301 SUMO 371
Cc1cc(Br)cn2c(Cc3ccccc3C(F)(F)F)c(-c3ccc(F)cc3)nc12	none (no result: PKA-R1A activ, bovine MsrA act, PKA-R2B activ, Mot1-301 SUMO)
CCCCc1nc(SCC(=O)Nc2ncccn2)n[nH]1	none (no result: Mot1-301 SUMO)
O=C1[C@@H]2CSCCS(=O)(=O)N2C(=O)N1C1CCCCC1	none (no result: PKA-R1A activ, bovine MsrA act, PKA-R2B activ, Mot1-301 SUMO)
OCC1SC(O)C(O)C(O)C1O (stereo unspecified)	none (no result: PKA-R1A activ, bovine MsrA act, PKA-R2B activ, Mot1-301 SUMO)
CCN1C(=O)/C(=C\c2cccc(OC(=O)c3ccco3)c2)SC1=S	Mot1-301 SUMO 321.2
CN1C(=O)c2cccc3c(S(=O)(=O)Nc4ccccn4)ccc1c23	Mot1-301 SUMO 280
CN(C)CC#CCCCCCCC#CCN(C)C	Mot1-301 SUMO 996 (no result: PKA-R1A activ, MsrA inh, bovine MsrA act, PKA-R2B activ)
Oc1c(Cl)cc(Cl)cc1Sc1cc(Cl)cc(Cl)c1O	Mot1-301 SUMO 282.2 (no result: PKA-R1A activ, MsrA inh, bovine MsrA act, PKA-R2B activ)
COC(=O)[C@]12C[C@H](CC(=O)NCCC(C)C)C(=O)N(Cc3ccccc3)C1=C[C@H](C(C)(C)C)O[C@@H]2C	none (no result: PKA-R1A activ, bovine MsrA act, PKA-R2B activ, Mot1-301 SUMO)
CN1C(=O)c2cccc3c(S(=O)(=O)NCc4ccco4)ccc1c23	none
